Results filed as inconclusive are left out. Calls of active or inactive are those of the source. Calls come from the whole dose curve; as a rule, active = well fitted cell-killing curve with a large enough effect in the repeat runs; inconclusive = weak or mixed curves, or effect the other way; inactive = flat fitted curve, though single readings scatter. Where a SMILES comes first, the peptide text is derived from it.

This note sets out measurements from PubChem BioAssay (Tox21).
% is set by controls: 0 for no effect and ±100 for the full control effect.

This experiment is described as follows: qHTS assay to identify small molecule agonists of the TGF-beta/Smad signaling pathway - cell viability counter screen (AID 1346829). Note: top concentration of the series differs between compounds; nearly all actives have a fitted effect of over 45% in size. The conditions noted are these: SBE-bla HEK293T viability, CellTiter-Glo luminescence, 5 h; series mostly up to 76.8 µM; activity change, negative = cytotoxicity: at the top concentration. An excerpt:
National Center for Advancing Translational Sciences [NCATS]
NIH Chemical Genomics Center [NCGC]
U.S. Environmental Protection Agency [EPA]
National Institutes of Environmental Health Sciences [NIEHS]
National Toxicology Program [NTP]
U.S. Food and Drug Administration [FDA]
Transforming growth factor beta (TGF-beta) superfamily consists of a large number of structurally related dimeric proteins that act as hormones or local mediators in regulating a wide range of biological functions. This superfamily includes TGF-betas themselves, the bone morphogenetic proteins (BMPs) and the activins. These ligands induce oligomerization of serine/threonine receptor kinases and phosphorylate the cytoplasmic signaling molecules of Smad protein family. CellSensor SBE-bla HEK 293T cell line (Life Technologies, Carlsbad, CA), responsive to TGF-beta was used to screen Tox21 10K compound library for identification of agonists/antagonists of the Smad signaling pathway. This cell line contains a beta-lactamase reporter gene under control of the Smad binding element (SBE) stably integrated into HEK 293T cells. Also cytotoxicity of the compounds was tested in parallel by measuring the cell viability using CellTiter-Glo assay system in the same wells.
Tox21 Assay Protocol Summary:
SBE-bla HEK 293T cells were dispensed at 4,000/well in 6 uL of assay medium into black wall/clear-bottom 1536-well plates using a Multidrop Combi (ThermoFisher Scientific, Waltham, MA) dispenser. After the assay plates were incubated at 37 C and 5% CO2 for an overnight, 23 nL of compounds dissolved in DMSO, positive controls or DMSO only was transferred to the assay plate by a Pintool station (Kalypsys, San Diego, CA). The assay plates were incubated at 37 C and 5% CO2 for 5 hr. One uL of LiveBLAzer B/G FRET substrate (Life Technologies) was added using a Flying Reagent Dispenser (FRD, Aurora Discovery, San Diego, CA) and the plates were incubated at room temperature for 2 hr. Fluorescence intensity (405 nm excitation, 460 nm and 530 nm emissions) was measured using an Envision plate reader (PerkinElmer, Shelton, CT). For cytotoxicity read, 4 uL of CellTiter-Glo reagent (Promega Corporation, Madison, WI) was added to each well of the assay plates using FRD. After 30min incubation at room temperature, the luminescence intensity was measured using ViewLux plate reader (PerkinElmer).
On the technique in general: In qHTS, concentration-response curves come from the screen itself.
`CC1c2ccccc2CN1NC(=O)c1ccc(Cl)c(S(N)(=O)=O)c1` (stereo not given): the “activity change, negative = cytotoxicity” value is -0.573% [at 35.3 µM] (inactive).
Next, `Cc1ccc(C(C)NC(=O)[C@@H](NC(=O)OC(C)C)C(C)C)cc1` (stereo not given in full): -8.04% (inactive); `Cc1cc(-c2ccccc2)nnc1NCCN1CCOCC1`: 3.13% [at 35.3 µM] (inactive); `NCCOCCN`: -0.183% (inactive).
In the case of `O=[N+]([O-])c1c(Cl)cc(Cl)cc1Cl` it was 0.286% (inactive); in that of `C/C=C(\C)C(=O)OCCc1ccccc1`, -1.15% (inactive).
Next, `CCOC(=O)CC1(C)OCC(C)O1` (stereo not given): 0.838% (inactive); `CNCCS(=O)(=O)O`: -2.91% (inactive).
With `CCO`, the “activity change, negative = cytotoxicity” value was 5.16% (inactive).
Next, `CC1(C)[C@H]2CC[C@](C)(C2)[C@H]1O`: 13.1% (inactive); `CCCCCCCCCCOC(C)=O`: -0.915% (inactive).
Next, `CC(=O)N[C@@H](CO)C(=O)N[C@@H](CC(=O)O)C(=O)N[C@@H](CCCCN)C(=O)N1CCC[C@H]1C(=O)O` (Ac-SDKP-OH): 2.62% [at 35.3 µM] (inactive).
As for `CCC(C(=O)OCCN1CCOC(c2ccccc2)C1C)c1ccccc1` (stereo not given), the “activity change, negative = cytotoxicity” value is -7.78% [at 35.3 µM] (inactive).
In the case of `N#Cc1cscn1` it was 3.21% (inactive).
With `CC(C)Cn1cnc2c1c(=O)n(C)c(=O)n2C`, the “activity change, negative = cytotoxicity” value was 10.3% [at 35.3 µM] (inactive).
Next, `NCC1(Cc2noc(=O)[nH]2)CCCCC1`: -7.8% (inactive); `CC(CO)(CO)CO`: 6.18% (inactive); `Cc1cc(C)c(C(=O)O)c(C)c1`: 1.2% (inactive).
Regarding `C=C(C)[C@@H]1CC=C(C)C(=O)C1`, the “activity change, negative = cytotoxicity” value was -4.19% (inactive).
In the case of `CCOCCOCC` it was -11.1% (inactive); in that of `O=C(NCN1CCOCC1)c1cnccn1`, -17.8% [at 35.3 µM] (inactive); in that of `CC(C)(CO)C(O)C(=O)NCCCO` (stereo not given), -13.6% (inactive).
In the case of `C[C@]12CCC(=O)C=C1CC[C@H]1[C@@H]3CC[C@](O)(C(=O)CO)[C@@]3(C)C[C@H](O)[C@@]12F` it was 21.5% [at 35.3 µM] (inactive); in that of `CN(C)CC/C=C1/c2ccccc2COc2ccc(CC(=O)O)cc21`, -0.75% [at 35.3 µM] (inactive); in that of `CCn1cc(C(=O)O)c(=O)c2cnc(N3CCCC3)nc21`, 3.95% [at 6.97 µM] (inactive).
Regarding `C=CCCCCCCCC`, the “activity change, negative = cytotoxicity” value is 4.51% (inactive).
In the case of `CCCCCCCCCCCCCBr` it was 12.9% (inactive).
Next, `CO/N=C(/C(=O)N[C@@H]1C(=O)N2C(C(=O)[O-])=C(C[n+]3ccn4ncccc43)CS[C@H]12)c1nsc(N)n1`: -1.42% [at 35.3 µM] (inactive); `CCCC(=O)OCCC(C)CCC=C(C)C` (stereo not given): -0.167% (inactive); `CC(C)[C@H]1CC[C@H](C)C[C@@H]1O`: -4.52% (inactive).
As for `O=C(O)[C@H](O)c1ccccc1`, the “activity change, negative = cytotoxicity” value is 5.99% [at 35.3 µM] (inactive).
Next, `C=CC(=O)OCC1CCCO1` (stereo not given): 3.62% (inactive); `COc1c2occc2c(OC)c2c(=O)cc(C)oc12`: -5.47% [at 35.3 µM] (inactive).
Next, `CC(C)OC(=O)OCOP(=O)(CO[C@H](C)Cn1cnc2c(N)ncnc21)OCOC(=O)OC(C)C`: 9.74% [at 35.3 µM] (inactive); `OC1OCCOC1O` (stereo not given): 19.9% (inactive); `O=C(CCCl)NCCc1ccccc1`: -6.25% [at 35.3 µM] (inactive).
As to `CC(=O)CCC1=C(C)CCCC1(C)C`, the “activity change, negative = cytotoxicity” value is 1.69% (inactive).
Next, `C=C(C)C1CC=C(C)C(=O)C1` (stereo not given): 1.95% (inactive).
In the case of `O=C1CCC(=O)N1Cl` it was 1.26% (inactive).
In the case of `CN(C)CCOC(=O)C(c1ccccc1)C1(O)CCCC1` (stereo not given) it was -8.05% [at 35.3 µM] (inactive).
